Laboratory results: article PMC4336329 (PLoS ONE, 2015)
Out of some 310,000 compounds screened, about 14,000 (4.5%) showed an effect of 50% or more. Effects have a minus sign here. The list comes from a sample in which strong results are over-represented; it also holds similar structures and randomly drawn compounds.

Biological target: human ether-à-go-go-related gene (hERG) potassium channel (human, UniProt Q12809)
Assay: primary screen, population patch clamp on CHO cells stably expressing hERG; higher = less effect of the substance
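Further: peak tail current of the secondary pulse compared with the same well before compound.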

Chain of human ether-à-go-go-related gene (hERG) potassium channel (Q12809 whole entry, looked up): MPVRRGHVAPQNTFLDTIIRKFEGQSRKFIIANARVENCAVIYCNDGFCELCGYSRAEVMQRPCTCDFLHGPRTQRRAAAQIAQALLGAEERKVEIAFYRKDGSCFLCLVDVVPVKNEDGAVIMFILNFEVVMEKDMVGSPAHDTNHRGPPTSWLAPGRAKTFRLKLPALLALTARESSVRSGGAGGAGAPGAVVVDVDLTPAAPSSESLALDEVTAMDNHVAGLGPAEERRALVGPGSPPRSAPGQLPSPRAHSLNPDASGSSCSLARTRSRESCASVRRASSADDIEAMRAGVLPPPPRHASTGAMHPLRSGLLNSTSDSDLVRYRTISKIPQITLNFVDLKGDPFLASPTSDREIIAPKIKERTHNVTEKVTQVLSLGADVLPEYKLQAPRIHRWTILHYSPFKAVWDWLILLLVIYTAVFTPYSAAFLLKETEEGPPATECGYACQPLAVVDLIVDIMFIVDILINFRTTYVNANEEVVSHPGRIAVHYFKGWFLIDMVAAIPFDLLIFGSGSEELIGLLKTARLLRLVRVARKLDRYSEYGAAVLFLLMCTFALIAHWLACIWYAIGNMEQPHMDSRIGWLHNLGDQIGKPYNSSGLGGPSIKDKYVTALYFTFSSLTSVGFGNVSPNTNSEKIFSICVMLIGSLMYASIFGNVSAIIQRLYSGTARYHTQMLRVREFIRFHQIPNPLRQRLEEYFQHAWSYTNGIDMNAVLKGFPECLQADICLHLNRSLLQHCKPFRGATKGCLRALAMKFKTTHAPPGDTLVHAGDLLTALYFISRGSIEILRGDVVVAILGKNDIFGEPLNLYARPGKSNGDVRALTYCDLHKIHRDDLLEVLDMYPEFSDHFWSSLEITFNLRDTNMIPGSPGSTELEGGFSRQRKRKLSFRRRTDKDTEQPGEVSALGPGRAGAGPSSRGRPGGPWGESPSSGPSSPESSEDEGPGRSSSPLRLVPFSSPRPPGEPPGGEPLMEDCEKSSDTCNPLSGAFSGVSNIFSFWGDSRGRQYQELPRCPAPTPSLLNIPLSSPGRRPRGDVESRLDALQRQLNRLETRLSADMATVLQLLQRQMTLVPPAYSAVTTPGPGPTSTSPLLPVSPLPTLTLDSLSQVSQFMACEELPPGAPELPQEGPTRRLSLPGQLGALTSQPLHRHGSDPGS

Row | SMILES | hERG current change (%, negative = inhibition) at 10uM
1 | CN1CCN(C(=O)COc2ccc(N(C)S(=O)(=O)c3ccc(F)cc3)cc2)CC1 | -4.56%
2 | O=C(c1ccccc1F)N1CCCC(C(=O)N2CCc3ccccc3C2)C1 (stereo not shown) | -8.64%
3 | CC1(C)Oc2ccc3ccc(=O)oc3c2C(/C=N/O)C1=O (stereo not shown) | 3.87%
4 | O=C(Cc1c[nH]c2ccccc12)Nc1nccs1 | 0.956%
5 | CC(=O)c1ccc(OCCCC(=O)N2CCN(S(=O)(=O)c3ccc(C)cc3C)CC2)cc1 | -40.8%
6 | CCN1CCCC1Cn1cnc2c([nH]c3cc(OC)ccc32)c1=O (stereo not shown) | -63.8%
7 | CCC[N+](C)(C)C(C)C(OC(C)=O)c1ccccc1.[I-] (stereo not shown) | 15.5%
8 | CC(C)=CC(=O)N1CCC(N2CCC(C(=O)N3CCOCC3)CC2)CC1 | 28.3%
9 | O=C(O)/C=C/C(=O)N1CCN(Cc2ccc3c(c2)OCO3)CC1 | 4.54%
10 | COc1ccc2[nH]c3c(=O)n(CCCN4CCOCC4)cnc3c2c1 | -3.86%
11 | CC(=O)N1CCC(=NNC(=O)c2cc3ccccc3cc2O)CC1 | 16.8%
12 | O=C(NC1CCCCCC1)c1cc2c(=O)n3ccccc3nc2s1 | 0.251%
13 | Cc1nc2c([nH]1)C1(CCN(Cc3ccccc3)CC1)C(C#N)=C(N)O2.Cl | -52.5%
14 | COc1ccc(/C(N)=N/OC(=O)c2ccc([N+](=O)[O-])c(C)c2)cc1OC | -16.5%
15 | C=C1c2ccc(C)cc2NC(=O)N1c1ccccc1 | -1.2%
16 | Cc1nc(C(C)NC(=O)c2cc(COc3ccc(F)c(F)c3)on2)cs1 (stereo not shown) | -11.2%
17 | COCCN(Cc1ccccc1)C(=S)Nc1ccc(OC(F)F)cc1 | -69.8%
18 | COc1ccc(CNC(=O)CN(Cc2ccc(Cl)cc2)S(C)(=O)=O)cc1 | -45.4%
19 | CN(C)S(=O)(=O)c1ccc(NC(=O)CSc2nc3ccccc3n2-c2ccccc2)cc1 | 24.2%
20 | NC(=O)c1oc2ccccc2c1NC(=O)c1nc2ccccc2s1 | 6.28%
21 | O=C(NCS(=O)(=O)c1ccccc1)c1ccccc1 | -0.415%

Row | SMILES | hERG current change (%, negative = inhibition) at 10uM
22 | O=C(Nc1cccc(Cl)c1N1CCOCC1)c1ccc([N+](=O)[O-])o1 | 2.67%
23 | CN=c1scc(C)n1/N=C/c1cc(Br)c(O)c(OC)c1 | 15.8%
24 | CN1CCN(c2ccc(C(N)=O)cc2N)CC1 | 6.81%
25 | CCOc1ccccc1NC(=O)c1ccc(OCC)c([N+](=O)[O-])c1 | -10.3%
26 | Cc1nc2c(C)cccc2c2c1CCN2c1ccccc1F | -62.4%
27 | Cn1c(C(=O)N2CCC(C(=O)N3CCOCC3)CC2)cc2sccc21 | 7.59%
28 | CC(=O)c1ccc(N2CCN(C(=O)CCS(=O)(=O)c3ccc(C)cc3)CC2)cc1 | -41%
29 | O=C(NC(Cc1c[nH]c2ccccc12)C(=O)O)c1cccs1 (stereo not shown) | 18.6%
30 | CCN(Cc1ccccc1)C(=O)c1cccc(S(=O)(=O)N2CCN(c3ccc(F)cc3)CC2)c1 | -47.2%
31 | Cc1cc(S(=O)(=O)NCc2ccco2)c(C)cc1Cl | 14.1%
32 | Cl.OCCCCNCc1cc(Br)ccc1OCc1ccccc1 | -61.8%
33 | Cl.Oc1ccc2c3c1O[C@H]1c4[nH]c5ccccc5c4C[C@@]4(O)[C@@H](C2)N(CC2CC2)CC[C@]314 | -63%
34 | Cc1ccccc1NC(=O)CSc1nnc(CNC(=O)c2ccc3c(c2)OCO3)n1C | 1.34%
35 | CCc1ccc(NC(=O)c2cc(-c3ccc(OC)cc3)on2)cc1 | -0.467%
36 | Clc1ccc(-n2cc(-c3ccc(Br)cc3)[n+]3c2CCCCC3)cc1.[Br-] | -49.4%
37 | COc1ccc(CN(C(=O)c2cc3ccccc3oc2=O)C2CCS(=O)(=O)C2)cc1 (stereo not shown) | -18.9%
38 | O=C(c1cc(=O)[nH]c2ccccc12)N1CCN(c2ccc([N+](=O)[O-])cc2)CC1 | -65.1%
39 | COc1cc(NC(=O)CN2CCC(Cc3ccccc3)CC2)c(C)cc1[N+](=O)[O-] | 6.01%
40 | Cc1cc(C(=O)Nn2c(-c3ccc(Br)cc3)nc3ccccc3c2=O)ccc1[N+](=O)[O-] | 8.86%
41 | O=C(Cn1nc(Cl)nc1Cl)c1ccc([N+](=O)[O-])cc1 | 1.69%
42 | O=C1[C@H]2[C@@H](C(=O)N1c1cccc3ccccc13)C1(C(=O)c3ccccc3C1=O)N1CCC[C@@H]21 | -69%

Row | SMILES | hERG current change (%, negative = inhibition) at 10uM
43 | O=C(CCc1nc2sc3c(c2c(=O)[nH]1)CCCC3)N1CCN(c2ccccc2)CC1 | 2.7%
44 | O=C(CN1CCCN(S(=O)(=O)c2ccc(F)cc2)CC1)Nc1ccccc1Br | -49.1%
45 | C/C(=N\NC(=S)NCc1ccccc1)c1ccc2ccccc2c1 | 15.9%
46 | CCC(C)[C@H](NC(=O)NCc1ccc(OC)c(OC)c1)C(=O)O (stereo partly shown) | 7.82%
47 | O=C(CN1CCOCC1)Nc1c(C(=O)C2CC2)oc2ccccc12 | -6.8%
48 | COc1cc(C(CCN2CCN(c3ccccc3)CC2)c2c(OC)cc(OC)c3c(C)cc(=O)oc23)cc(OC)c1OC (stereo not shown) | -6.01%
49 | Cc1ccccc1S(=O)(=O)Cc1ccc(C(=O)N(C)C2CCCCC2)o1 | -12.5%
50 | O=C(Cc1ccccc1)N1CCN(C(=O)c2cccs2)CC1 | 6.2%
51 | CCN(CC)S(=O)(=O)c1cccc(-c2nnc(SCC(=O)NC3CCCC3)n2N)c1 | 19%
52 | CCCN1CCN(CCCNC(=O)c2cc3c(s2)-c2c(C)cccc2OC3)CC1 | -85.2%
53 | CCn1c(SCC(=O)Nc2nc(-c3ccccc3)cs2)nnc1-c1ccccc1O | -20.8%
54 | CNC(=O)/C(=C/c1ccc2c(c1)OCO2)NC(=O)c1ccc(Br)cc1 | -63.4%
55 | Cn1c(=O)c2ncn(CC(=O)N=Nc3c(O)[nH]c4ccccc34)c2n(C)c1=O | 20.7%
56 | Cc1ccc(-n2c(C)c([N+](=O)[O-])c3ccc(O)c(CN(C)C)c32)cc1 | -23.6%
57 | COc1ccc2c(Cl)c(C(=O)N/N=C3\CCCC(=O)C3)sc2c1 | -9.05%
58 | Cc1ccnc(SCCn2c(N3CCN(c4ccccc4)CC3)nc3c2c(=O)[nH]c(=O)n3C)n1 | -17.3%
59 | CN(C)CCOc1ccccc1C(C)(C)C.O=C(O)C(=O)O | 5.47%
60 | CCN1CCN(S(=O)(=O)c2ccc(Cl)c(C(=O)N(C)Cc3ccc(F)cc3)c2)CC1 | -25.1%
61 | Cc1cc(N2CCN(c3ccccc3)CC2)nc2ccccc12 | 3.04%
62 | Cc1c(-c2cc(C(=O)O)no2)cnn1C | 32.4%
63 | CC(=O)c1ccc(S(=O)(=O)N2CCN(C(=O)c3ccc(-n4cncn4)c([N+](=O)[O-])c3)CC2)cc1 | -19.7%

Row | SMILES | hERG current change (%, negative = inhibition) at 10uM
64 | Cc1ccccc1CN(C)CC(=O)NC(C)CCc1ccccc1 (stereo not shown) | -17.2%
65 | COC(=O)c1ccc(COC(=O)C2CCN(S(=O)(=O)c3c(Cl)cccc3Cl)CC2)o1 | -7.62%
66 | COC1CCN(C(=O)CC2C(=O)NCCN2CC2CCCCC2)CC1 (stereo not shown) | 13.3%
67 | O=C(NCCO)/C(=C\c1ccc(Br)cc1)NC(=O)c1cccs1 | -3.91%
68 | COc1ccc(OCC(=O)Nc2c(C(=O)N3CCN(C)CC3)oc3ccccc23)cc1 | -42%
69 | COC(=O)c1cccc(NS(C)(=O)=O)c1 | 12.9%
70 | COc1cccc(Nc2nc(-c3cccs3)nc3ccccc23)c1 | 9.19%
71 | Cc1ccc(-n2nnnc2SCC(=O)NNC(=O)c2ccco2)c(C)c1 | -4.35%
72 | Cl.OC(CN1CCN(Cc2ccccc2)CC1)c1ccc(F)cc1 (stereo not shown) | -67.9%
73 | COc1ccccc1NS(=O)(=O)c1ccc(NC(=O)c2nc3nc(C)cc(C(F)F)n3n2)cc1 | -13.8%
74 | Cc1cccn2c(=O)c(/C=C(\C#N)C(=O)NCc3ccccc3)c(N3CCC(C(N)=O)CC3)nc12 | -29.1%
75 | CN(C)CCNC(C(=O)Nc1cccc(C(F)(F)F)c1)c1ccccc1.O=C(O)C(=O)O (stereo not shown) | -56.7%
76 | COc1ccc(N2C(=O)/C(=C/c3ccc(N(C)C)o3)C(=O)NC2=S)cc1 | 3.28%
77 | COc1cc(-c2nc(C(=O)NC3CCN(Cc4ccccc4)CC3)cc3c2[nH]c2ccccc23)cc(OC)c1OC | -59.6%
78 | CCOc1ccc(N2CC(C(=O)NCCCc3ccccc3)CC2=O)cc1 (stereo not shown) | -51.2%
79 | c1ccc(CSc2nnc3ccc(-c4cccs4)nn23)nc1 | 3.64%
80 | O=C(NCC1CC1)c1ccc(Oc2cc(Cl)cc(Cl)c2)o1 | -33.7%
81 | CSc1ccc(/C=C(\NC(=O)c2ccccc2)C(=O)NCCN2CCOCC2)cc1 | -63.7%
82 | CCCS(=O)(=O)c1c(S(=O)(=O)CCC)c2cc(-c3ccncc3)ccn2c1C(=O)OC | -50.2%
